Compound activity as filed in PubChem.
Gli-Sufu block – blocks Gli-Sufu signaling in a luciferase reporter. actives 0.74% (n = 340,000). AID 588413. Sufu-KO-LIGHT fibroblasts, Gli luciferase reporter luminescence. inhibition, % at 5 µM;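 active = inhibition above about 55%, limit read from the data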;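 note: 0% = DMSO-treated cells and 100% = wells with medium but no cells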
NR2F2 inh – NR2F2 (human) inhibition, primary screen; P24468; HEK293T NGFI-A luciferase reporter, luminescence; inhibition, % at 8.6 µM; actives 0.7% (n = 370,000);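 active = inhibition above a per-plate cutoff, mean inhibition of test wells between control levels plus 3 SD, cut at about 38% in these data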;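 note: cells cotransfected with COUP-TFII expression vector driving the NGFI-A reporter; 0% = median of COUP-TF2 test wells and 100% = reporter-only cells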
Target sequence (P24468 whole entry, looked up): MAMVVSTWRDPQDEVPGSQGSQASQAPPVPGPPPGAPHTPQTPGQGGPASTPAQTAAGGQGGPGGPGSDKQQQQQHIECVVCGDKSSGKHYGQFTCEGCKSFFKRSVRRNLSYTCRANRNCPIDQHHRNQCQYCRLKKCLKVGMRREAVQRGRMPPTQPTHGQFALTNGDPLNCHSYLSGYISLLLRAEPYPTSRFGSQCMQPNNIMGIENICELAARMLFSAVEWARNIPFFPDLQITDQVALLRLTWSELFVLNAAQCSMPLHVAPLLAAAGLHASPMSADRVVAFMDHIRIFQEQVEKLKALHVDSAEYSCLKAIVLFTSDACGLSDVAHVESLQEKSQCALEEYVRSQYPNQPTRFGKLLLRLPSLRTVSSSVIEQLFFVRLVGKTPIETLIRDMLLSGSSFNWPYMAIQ
Jurkat NFkB inh – inhibitors of the PMA/ionomycin-induced NF-kB reporter in Jurkat cells | actives 0.53% (n = 330,000) | PMA/ionomycin-induced NF-kB luciferase reporter, luminescence | inhibition, % at 4 µM; in the data active = inhibition above about 50%
697 NFkB inh – lowers PMA/ionomycin-induced NF-kB signal in 697 B cells; actives 0.33% (n = 330,000); inhibition, % at 4 µM; 697 B-cell NF-kB luciferase reporter, 16 h; in the data active = inhibition above about 35%
GalR3 antag – human GalR3 antagonism. O60755. inhibition, % at 3 µM. AID 651719. HEK293 GalR3-CNG cAMP membrane potential fluorescence; galR3 body fused to GalR1 C-terminus. actives 0.44% (n = 360,000);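 active = inhibition above the screen-wide average plus 3 SD, cut at about 13% in these data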;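 note: forskolin and galanin both at EC90 stimulate the cells; cAMP rise reported by CNG channel membrane potential dye signal; 0% = forskolin plus galanin with DMSO and 100% = forskolin alone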
Target sequence (O60755 1-299 limits assumed): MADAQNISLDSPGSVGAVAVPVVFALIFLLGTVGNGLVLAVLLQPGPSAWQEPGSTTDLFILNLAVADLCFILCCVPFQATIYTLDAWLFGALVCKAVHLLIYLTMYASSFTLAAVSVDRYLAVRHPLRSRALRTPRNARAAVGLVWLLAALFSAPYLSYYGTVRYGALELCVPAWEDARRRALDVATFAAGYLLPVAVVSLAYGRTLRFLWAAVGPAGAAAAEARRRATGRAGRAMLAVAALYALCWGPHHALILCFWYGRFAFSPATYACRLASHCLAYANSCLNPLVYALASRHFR
Gal4-VP16 ctr – VP16 inhibition counter-screen for COUP-TFII; actives 25% (n = 2,500); AID 687007; shares compounds with NR2F2 inh; HEK293 Gal4-VP16 luciferase reporter, luminescence; inhibition, % at 8.5 µM; in the data active = inhibition above about 13%
COUP-TFII conf – confirmation of human COUP-TFII (NR2F2) inhibitors; shares compounds with NR2F2 inh; HEK293 NGFI-A luciferase reporter, luminescence; inhibition, % at 8.5 µM; actives 45% (n = 2,500); AID 687008;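 active = mean inhibition over three repeats above a set limit taken from the earlier primary screen, cut at about 38% in these data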;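 note: 100% = cells given the luciferase reporter alone without the COUP-TF2 vector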
Numbers without * were called inactive; · = not tested or not shown; ! = a repeat was not active. In the library only some 2% were active in any assay of this set; here they are far more common.

SMILES	Gli-Sufu block	NR2F2 inh	Jurkat NFkB inh	697 NFkB inh	GalR3 antag	Gal4-VP16 ctr	COUP-TFII conf
CCCCN1C(=O)N2CCc3ccccc3C2CS1(=O)=O (stereo not given)	·	-29.2	·	·	·	·	·
COc1ccc(CC(=O)Nc2ccccc2N2CCCC2)cc1	8.8	12.0	-12.4	-8.1	-3.0	·	·
Cc1ccc(-n2c(SCc3ccc(Cl)c(Cl)c3)nnc2-c2ccc(C(C)(C)C)cc2)cc1	·	-13.1	·	·	·	·	·
O=C(NCCc1ccccc1)OCc1cn(-c2ccc(Cl)cc2)nn1	·	-15.7	·	·	·	·	·
Cn1nc(C(C)(C)C)cc1C(=O)N1CCCCC1c1cc(C(=O)NCc2ccc(F)cc2)no1 (stereo not given)	·	38.5*	·	·	-7.4	2.7	16.8
CCN(CC)S(=O)(=O)c1cccc(C(=O)Nc2nc3cc4c(cc3s2)OCCO4)c1	-7.3	58.1*	5.1	-29.5	-4.5	-9.4	32.4
O=C(N[C@H]1C[C@@H]2O[C@@H](CO)CC[C@@H]2O[C@@H]1CCc1ccc(-c2cccnc2)cc1)c1cccc(F)c1	·	-10.6	·	·	·	·	·
O=C(N/N=C/c1ccc(Cl)c([N+](=O)[O-])c1)c1cnccn1	-7.5	-35.3	7.8	-2.4	-2.1	·	·
CCOC(=O)c1cc(CC)sc1N1C(=O)CC(Sc2ccccc2C(=O)O)C1=O (stereo not given)	3.1	10.0	8.0	9.4	-0.8	·	·
CCn1c(SCC(=O)Nc2ccccc2-c2ccccc2)nnc1-c1ccc(C)cc1	·	-0.8	·	·	·	·	·
COc1cc(NC(=O)c2cnc(N)o2)cc(C(=O)Nc2cccc(C(F)(F)F)c2)c1	6.0	66.1*!	15.4	9.6	-4.9	-21.1	21.9
N=c1c2c(n(Cc3ccccc3)c3c1CCC3)CCC2	-4.4	41.2*	40.2	2.2	-1.9	9.3	37.0
c1ccc(-c2noc(-c3ccncc3)n2)nc1	-33.7	-43.1	-70.3	-76.0	-1.0	·	·
CCc1ccc(-c2csc3[n+]2CCN3C(C)=O)cc1	13.0	9.6	-9.5	1.9	-4.0	·	·
Cc1ccc(C(=O)N2c3ccccc3N(Cc3ccccc3)C(=O)C2(C)C)cc1	18.1	51.1*	9.7	-20.1	-1.1	-1.2	46.6*
NC(=O)c1ccsc1NC(=O)COC(=O)Cc1cccc2ccccc12	-15.4	52.9*	8.0	-26.0	104.0*	-6.3	38.6*
CCN(c1ccccc1)S(=O)(=O)c1ccc(C(=O)NC2CCCCC2)cc1	·	17.7	·	·	-5.3	·	·
Cc1ccc(C)c(N2CCN(C(=O)C34CC5CC(C3)CC(n3nnc(C)n3)(C5)C4)CC2)c1	9.3	47.3*	13.6	-39.4	0.7	-2.6	22.3
O=C(CCc1ccc(S(=O)(=O)NCCc2ccccc2)cc1)N1CCN(Cc2ccc3c(c2)OCO3)CC1	·	55.0*	11.2	-33.0	-3.8	10.2	32.9
O=C(Nc1ccc(C(O)(C(F)(F)F)C(F)(F)F)cc1)c1ccc(F)cc1Cl	·	-14.0	·	·	·	·	·
[2H]C(CCOS(N)(=O)=O)c1ccc(C(C)(C)C)cc1 (stereo not given)	15.8	43.4*	24.6	19.9	-3.3	21.9*	19.1
O=C(Nc1ccc2c(c1)OCCO2)c1ccc(Br)cc1	-76.9	-39.5	-138.4	-75.2	-9.1	·	·
CCC[C@H]1[C@@H](OC(=O)NCc2cccnc2)CC[C@@]23CCCN2C(=O)CCC[C@@H]13	·	21.2	·	·	·	·	·
c1ccc(Nc2nc(N3CCCC3)nc(N3CCOCC3)n2)cc1	-0.2	-17.3	4.7	17.2	-1.4	·	·
COC(=O)c1ccc(NC(=O)c2nc(S(=O)(=O)Cc3cccc(C)c3)ncc2Cl)cc1	2.0	39.6*	6.5	-75.9	-4.1	45.8*	14.9
SMILES	Gli-Sufu block	NR2F2 inh	Jurkat NFkB inh	697 NFkB inh	GalR3 antag	Gal4-VP16 ctr	COUP-TFII conf
Cc1nc2nc(-c3ccc(Cl)cc3)cn2nc1C	-102.9	-20.3	-126.0	-170.7	-4.0	·	·
Cc1onc(-c2ccccc2Cl)c1C(=O)Nc1cccc2cccnc12	-2.7	43.0*	23.2	-53.4	-3.2	4.3	32.6
Cc1cc(C2=NNC(=NC3CC3)SC2)c(C)n1Cc1ccco1	84.0*	88.5*	·	·	1.1	77.3*	103.1*
CS(=O)(=O)Nc1ccc(N2CCN(c3ccc(C(F)(F)F)cn3)CC2)nc1	22.9	43.1*	1.0	-44.2	-4.5	-2.5	10.7
CC(=O)CSc1ccc(-c2nc3cc(C)c(C)cc3[nH]2)cn1	23.9	53.8*	-16.5	-58.2	-4.6	2.4	28.6
CCCCOC(=O)CCN1C(=O)/C(=C/c2ccccc2)SC1=S	·	1.2	·	·	·	·	·
O=C(Nc1nc2c(s1)CCCC2)c1ccc(S(=O)(=O)N2CCCc3ccccc32)cc1	2.4	49.7*	10.4	-71.9	-3.0	-7.6	31.2
COc1ccc(CCNC(=O)c2c(N)[nH]c(C(=O)c3ccccc3)c2-c2ccc(N(C)C)cc2)cc1	·	43.6*	·	·	·	-19.9	3.1
COc1cccc(C(=O)n2ccc3ccc(-c4ccc5ccn(C(=O)c6cccc(OC)c6)c5c4)cc32)c1	·	-19.7	·	·	·	·	·
O=C1C2C3C=CC(C3)C2C(=O)N1c1ccc(N2CCN(c3ccccn3)CC2)c([N+](=O)[O-])c1 (stereo not given)	14.3	42.0*	28.2	-29.9	-2.2	1.2	25.4
O=C(Nc1cc(Sc2ccccn2)cc([N+](=O)[O-])c1)c1cccc(F)c1	21.8	42.0*	35.2	-3.9	1.4	-1.1	19.2
Cc1cc(C(=O)Nc2ccc(F)cc2)n(-c2ccccc2)n1	·	-13.0	·	·	·	·	·
O=C(c1ccccc1F)N1CCN(S(=O)(=O)c2ccc3c(c2)OCCO3)CC1	-4.3	42.5*	11.0	6.2	2.2	-13.4	13.1
Cc1sc2ncnc(N3CCN(c4ncccn4)CC3)c2c1C	6.4	-4.2	20.2	3.2	1.0	·	·
C=CCN1[C@H](CO)[C@H](c2ccc(C#CC3(O)CCCC3)cc2)[C@@H]1C#N	·	9.7	·	·	·	·	·
COC(=O)[C@]12C[C@H](CC(=O)N3CCN(C(=O)C4CC4)CC3)C(=O)N(Cc3ccc(Cl)cc3Cl)C1=C[C@H](COCc1ccccc1)O[C@@H]2C	·	15.8	·	·	·	·	·
CC(C)CNS(=O)(=O)c1ccc(CCC(=O)N2CCN(Cc3ccc4c(c3)OCO4)CC2)cc1	25.6	45.2*	8.4	-87.2	-1.1	-4.5	16.4
CCC(Sc1nc(=O)cc(N)n1-c1cccc(C)c1)C(=O)Nc1cc(C)on1 (stereo not given)	-28.7	43.0*	8.1	15.5	-12.5	-3.4	11.6
CCC(=NC(C)c1ccccc1)c1c(O)n(C)c(=O)n(C)c1=O (stereo not given)	40.2	55.7*	28.1	-12.5	-4.1	-1.0	29.2
CCCn1c(NC(=O)c2cccc(S(=O)(=O)N3CCCC3)c2)nc2ccccc21	-7.0	44.6*	25.1	-140.0	-5.8	-6.3	27.5
CC(=O)Nc1ccc(NC(=O)Nc2cccc(C)c2C)cc1	-2.6	1.4	-11.3	-10.4	-3.8	·	·
